# According to PubChem BioAssay (Tox21):
# Where “and” joins values, the source holds several entries; their conditions need not be identical. Equal values may be shown once. Results filed as inconclusive are left out. A call without a number means that no potency is given here. A structure can be active in one record and inactive in another. Calls of active or inactive are those of the source. Calls follow the shape of the dose curve; as a rule, active = well fitted curve in the direction sought with a large enough effect in the repeat runs; inconclusive = weak or mixed curves; inactive = no such curve, though single readings can be large; an effect the other way counts as inactive or inconclusive.
# Experiments:
# [1] = A CellTox Green Cytotoxicity Assay to monitor cytotoxicity in HEK293 cells - 40 hour (AID 1224871); also: nearly all actives have a fitted effect of over 45% in size; also: potency is read from the fitted curve at half-maximal effect
# In short: (§1)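 Fluorescence from a DNA-binding dye excluded by viable cells was measured repeatedly in the same HEK293 wells (600 cells/well) during continuous compound exposure at 37 C. Each assay gives one read point: 0, 8, 16, 24, 32 or 40 h.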
# [2] = qHTS RealTime-Glo MT Cell Viability Assay in HEK293 cells - 16 hour (AID 1224872); also: nearly all actives have a fitted effect of over 50% in size; also: potency is read from the fitted curve at half-maximal effect
# In short: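 Cells + reagent dispensed (600 cells/well, HEK293) → 5 h at 37 C/5% CO2 → 23 nL compound in DMSO pinned → 40 h at 37 C → luminescence read at 0, 8, 16, 24, 32, 40 h.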
# [3] = qHTS RealTime-Glo MT Cell Viability Assay in HepG2 cells - 8 hour (AID 1224873); also: nearly all actives have a fitted effect of over 55% in size
# In short: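 HepG2 cells mixed with RealTime-Glo MT reagents (NanoLuc plus cell-permeant prosubstrate) were seeded at 600 cells/well, incubated 5 h at 37 C/5% CO2, then pinned with compounds in DMSO; nonlytic luminescence tracked viability during 40 h treatment.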
# [4] = qHTS RealTime-Glo MT Cell Viability Assay in HEK293 cells - 40 hour (AID 1224874); conditions: RealTime-Glo luminescence; max response: stronger effect = lower value; also: nearly all actives have a fitted effect of over 50% in size; also: potency is read from the fitted curve at half-maximal effect
# In short: (§2)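 Luminescence, which tracks viable cell number through reduction of the prosubstrate to a NanoLuc substrate, was read over continuous 37 C culture. Cells (600/well) were premixed with reagent and rested 5 h before 23 nL of compound in DMSO was pinned.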
# [5] = A CellTox Green Cytotoxicity Assay to monitor cytotoxicity in HEK293 cells - 24 hour (AID 1224875); also: series mostly up to about 77 µM; nearly all actives have a fitted effect of over 45% in size
# In short: as §1
# [6] = A CellTox Green Cytotoxicity Assay to monitor cytotoxicity in HepG2 cells - 16 hour (AID 1224876); also: nearly all actives have a fitted effect of over 45% in size; also: potency is read from the fitted curve at half-maximal effect
# In short: (§3)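 Real-time cytotoxicity: fluorescence of a cell-impermeant cyanine dye binding DNA of dead HepG2 cells, measured repeatedly (0–40 h) during compound exposure at 37 C. Cells seeded 600/well with reagent, dosed after 5 h.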
# [7] = qHTS RealTime-Glo MT Cell Viability Assay in HepG2 cells - 32 hour (AID 1224877); also: nearly all actives have a fitted effect of over 55% in size
# In short: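 Real-time, nonlytic viability: 600 HepG2 cells/well mixed with NanoLuc enzyme plus prosubstrate; 5 h settle, compound (DMSO) added by pintool; luminescence monitored over 40 h at 37 C.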
# [8] = A CellTox Green Cytotoxicity Assay to monitor cytotoxicity in HepG2 cells - 24 hour (AID 1224878); also: nearly all actives have a fitted effect of over 45% in size; also: potency is read from the fitted curve at half-maximal effect
# In short: as §3
# [9] = A CellTox Green Cytotoxicity Assay to monitor cytotoxicity in HepG2 cells - 40 hour (AID 1224879); also: nearly all actives have a fitted effect of over 40% in size; also: potency is read from the fitted curve at half-maximal effect
# In short: as §3
# [10] = qHTS RealTime-Glo MT Cell Viability Assay in HEK293 cells - 0 hour (AID 1224880)
# In short: as §2
Compound,Potency [1],Potency [2],outcome [3],Potency [4],max response [4],Potency [5],Potency [6],outcome [7],Potency [8],Potency [9],Potency [10]
CCCCCCCCCCCCCC(=O)OC(C)C,inactive,inactive and 4.36 µM (active),inactive,2.75 µM (active),1.2% (inactive) and -0.28% (inactive),inactive,inactive,inactive,inactive,inactive,inactive
CC1(C)O[C@@H]2[C@@H](CO[C@@]3(COS(N)(=O)=O)OC(C)(C)O[C@@H]23)O1,inactive,inactive,inactive,–,-1.97% (inactive),inactive,inactive,inactive,inactive,inactive,inactive
COC(=O)c1ccc(C=O)cc1,inactive,inactive,inactive,–,-13.1% (inactive) and 1.66% (inactive),inactive,inactive,inactive,inactive,–,inactive
C=C(C)C(N)=O,inactive,inactive,inactive,–,4.84% (inactive) and 13.1% (inactive),–,inactive,inactive,inactive,inactive,inactive
NC(=O)N1c2ccccc2C=Cc2ccccc21,inactive,inactive,inactive,34.5 µM (active),-19.3% (inactive) and 0.148% (inactive),–,inactive,inactive,inactive,inactive,inactive
Cc1ccc(O)c(-n2nc3ccccc3n2)c1,inactive,inactive,inactive,–,-4.85% (inactive) and -18.6% (inactive) and -8.22% (inactive),inactive,inactive,inactive,inactive,–,inactive
Cc1c(N(C)CS(=O)(=O)O)c(=O)n(-c2ccccc2)n1C,inactive,inactive,inactive,–,-0.4% (inactive) and 7.69% (inactive),inactive,inactive,inactive,inactive,inactive,inactive
CC(=O)CCC(C)C,inactive and 24.5 µM (active),inactive,inactive,–,-1.02% (inactive) and 1.57% (inactive),–,inactive and 38.9 µM (active),inactive,inactive and 38.9 µM (active),inactive and 27.5 µM (active),inactive
NC(=O)N/N=C/c1ccc([N+](=O)[O-])o1,inactive,inactive,inactive,–,-0.165% (inactive),–,inactive,inactive,inactive,inactive,inactive
CC(C)(C)NCC(O)c1ccc(O)c(CO)c1 (stereo unspecified),inactive,inactive,inactive,–,9.56% (inactive) and 4.37% (inactive),inactive,inactive,inactive,inactive,inactive,inactive
Cc1cnc(NC(=O)C2=C(O)c3ccccc3S(=O)(=O)N2C)s1,inactive,inactive,inactive,–,6.82% (inactive) and -5.33% (inactive) and 4.88% (inactive),inactive,inactive,inactive,inactive,–,inactive
CN/C(=C\[N+](=O)[O-])NCCSCc1ccc(CN(C)C)o1,inactive,inactive,inactive,–,4.86% (inactive) and 0.756% (inactive),inactive,inactive,inactive,inactive,–,inactive
CCN1CCCC1=O,inactive,inactive,inactive,–,0.414% (inactive) and 1.37% (inactive),inactive,inactive,inactive,inactive,inactive,inactive
C=C(C)OC(C)=O,inactive,inactive,inactive,–,5.33% (inactive) and 0.384% (inactive),inactive,inactive,inactive,inactive,inactive,inactive
CCCCCCCCCCCCCCCCCC(=O)OCC(O)CO (stereo unspecified),inactive,inactive,inactive,–,10.4% (inactive) and 6.82% (inactive) and 1.48% (inactive),inactive,inactive,inactive,inactive,–,inactive
CN(C)Cc1cc(CN(C)C)c(O)c(CN(C)C)c1,inactive,inactive,inactive,–,-0.259% (inactive) and 3.23% (inactive),inactive,inactive,inactive,inactive,inactive,inactive
NCCNc1cccc2ccccc12,inactive,54.9 µM (active) and 47.8 µM (active) and inactive,inactive,54.9 µM (active) and 53.6 µM (active),0.781% (inactive),–,inactive,inactive,53.6 µM (active) and inactive,–,–
C#C[C@]1(O)CC[C@H]2[C@@H]3CCc4cc(O)ccc4[C@H]3CC[C@@]21C,12.2 µM (active) and inactive,inactive,inactive,6.87 µM (active) and 21.9 µM (active),–,inactive,inactive,inactive,43.3 µM (active) and 6.7 nM (active),17.3 µM (active) and 19.5 µM (active),inactive
